Measurements from PubChem BioAssay (NCATS).
Inconclusive results are not listed. Calls of active or inactive are those of the source. Unless noted, calls come from the whole dose curve. Residues, ends and D or L forms follow the SMILES beside them. Peptide text beside a SMILES is read from it.

Columns and labels:
[1] = qHTS for Inhibitors of the Functional Ribonucleoprotein Complex (vRNP) of Lassa (LASV) Arenavirus: LASV Primary Screen - GLuc reporter signal (AID 1347082; calls by dose curve; tested in HEK293 reporter line; note: nearly all actives have a fitted effect of over 60% in size)
[2] = qHTS for Inhibitors of the Functional Ribonucleoprotein Complex (vRNP) of Lassa (LASV) Arenavirus: Viability assay - alamar blue signal for LASV Primary Screen (AID 1347083; calls by dose curve; tested in HEK293 reporter line; note: nearly all actives have a fitted effect of over 80% in size)
[3] = qHTS for Inhibitors of the Functional Ribonucleoprotein Complex (vRNP) of Lymphocytic Choriomeningitis Arenaviruses (LCMV): Viability assay - alamar blue signal for LCMV Primary Screen (AID 1347085; calls by dose curve; tested in HEK293 reporter line; note: nearly all actives have a fitted effect of over 80% in size)
[4] = target: Nucleoprotein (Lymphocytic choriomeningitis virus (strain Armstrong)) (UniProt P09992); assay: qHTS for Inhibitors of the Functional Ribonucleoprotein Complex (vRNP) of Lymphocytic Choriomeningitis Arenaviruses (LCMV): LCMV Primary Screen - GLuc reporter signal (AID 1347086); note: nearly all actives have a fitted effect of over 70% in size
Nucleoprotein (Lymphocytic choriomeningitis virus (strain Armstrong)), sequence (P09992 whole entry, looked up): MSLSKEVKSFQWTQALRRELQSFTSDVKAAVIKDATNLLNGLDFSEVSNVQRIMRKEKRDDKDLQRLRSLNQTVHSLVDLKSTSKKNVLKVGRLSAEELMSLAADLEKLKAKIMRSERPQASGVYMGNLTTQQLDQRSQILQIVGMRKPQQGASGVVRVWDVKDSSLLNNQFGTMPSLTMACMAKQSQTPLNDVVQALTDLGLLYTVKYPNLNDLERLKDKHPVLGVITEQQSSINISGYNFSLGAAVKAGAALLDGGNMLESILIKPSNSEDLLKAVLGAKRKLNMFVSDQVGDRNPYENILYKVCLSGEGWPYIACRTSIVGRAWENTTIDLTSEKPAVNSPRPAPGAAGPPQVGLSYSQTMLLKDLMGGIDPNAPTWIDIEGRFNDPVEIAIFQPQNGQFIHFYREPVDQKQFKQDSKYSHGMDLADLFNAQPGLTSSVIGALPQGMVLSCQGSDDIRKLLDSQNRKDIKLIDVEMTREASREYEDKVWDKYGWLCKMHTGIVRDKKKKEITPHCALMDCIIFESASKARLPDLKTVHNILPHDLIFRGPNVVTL

Measured: Potency
Note: series mostly up to about 57 µM.

COC(=O)[C@H](Cc1ccccc1)NC(=O)[C@@H](N)CC(=O)O (H-Asp-Phe-OMe)
inactive: all assays above

FC(F)(F)c1ccccc1-n1ccnc1
inactive: all assays above

CCN(CC)CCNC(=O)COc1ccc(OC)cc1
inactive: all assays above

Cc1cc(CCCOc2c(C)cc(-c3noc(C(F)(F)F)n3)cc2C)on1
inactive: all assays above

NC(=O)NC1N=C([O][Al])NC1=O (stereo not given)
inactive: all assays above

OCc1cccnc1
inactive: all assays above

COC(=O)c1cccnc1
inactive: all assays above

O=c1[nH]cnc2[nH]ncc12
inactive: all assays above

CN=C(NC#N)NCCSCc1csc(N=C(N)N)n1
inactive: all assays above

CC1CC(OC(=O)c2ccccc2O)CC(C)(C)C1 (stereo not given)
inactive: all assays above

CC(O)(P(=O)(O)O)P(=O)(O)O
inactive: all assays above

Cc1c(F)c(N2CCNC(C)C2)cc2c1c(=O)c(C(=O)O)cn2C1CC1 (stereo not given)
inactive: all assays above

Cn1c(=O)c2c(ncn2CCO)n(C)c1=O
inactive: all assays above

Nc1ncnc(Nc2ccccc2)n1
inactive: all assays above

C[N+](C)(C)CCOC(N)=O
inactive: all assays above

Nc1ncnc2nc[nH]c12
inactive: all assays above

Nc1ccc(S(=O)(=O)Nc2ccnn2-c2ccccc2)cc1
inactive: all assays above

CO[C@@]1(NC(=O)C(C(=O)O)c2ccc(O)cc2)C(=O)N2C(C(=O)O)=C(CSc3nnnn3C)CO[C@@H]21 (stereo not given in full)
inactive: all assays above

Clc1ccc2nsnc2c1NC1=NCCN1
inactive: all assays above

Cc1cc(=O)c2c(O)c3c(O)cc(=O)c4c3c3c(cc(O)c1c23)C(C)(C)C=4O
inactive: all assays above

Clc1cccc(Cl)c1NC1=NCCN1
inactive: all assays above

Cc1oc(=O)oc1CN1CCN(c2cc3c(cc2F)c(=O)c(C(=O)O)c2n3C(C)S2)CC1 (stereo not given)
inactive: all assays above

C#CCN[C@@H]1CCc2ccccc21
inactive: all assays above

O=C(OCCN1CCOCC1)c1cccnc1Nc1cccc(C(F)(F)F)c1
inactive: all assays above

O=C(O)CCCCC(=O)O
inactive: all assays above

C[C@@H]1C[C@H]2[C@@H]3C[C@H](F)C4=CC(=O)C=C[C@]4(C)[C@@]3(F)[C@@H](O)C[C@]2(C)[C@@]1(O)C(=O)CO
inactive: all assays above

c1ccc(-c2nc[nH]c2-c2ccccc2)cc1
inactive: all assays above

OC[C@H]1O[C@@H](n2cnc3c2NC=NC[C@H]3O)C[C@@H]1O
inactive: all assays above

NC(=S)N/N=C/c1cccnc1
inactive: all assays above

CC(=O)NCCCCCC(=O)O
inactive: all assays above

C[C@H](CS)C(=O)N1CCC[C@H]1C(=O)O
inactive: all assays above

O=C(O)[C@@H](O)[C@H](O)[C@H](O)[C@@H](O)C(=O)O
inactive: all assays above

O=C1CCCc2c(O)cccc21
inactive: all assays above

CC(=O)Oc1cccc2c1C(=O)c1c(OC(C)=O)cc(C(=O)O)cc1C2=O
inactive: all assays above

CC(NN)c1ccccc1 (stereo not given)
inactive: all assays above

CC(=O)Nc1ccc(C(=O)O)cc1
inactive: all assays above

CC(C)[C@H](N)C(=O)OCCOCn1cnc2c(=O)[nH]c(N)nc21
inactive: all assays above

CO/N=C(/C(=O)N[C@@H]1C(=O)N2C(C(=O)OCOC(=O)C(C)(C)C)=C(C)CS[C@H]12)c1csc(N)n1
inactive: all assays above

CC(=O)Nc1ccc(OCC(O)CNC(C)C)cc1 (stereo not given)
inactive: all assays above

CCC1=C(C)CN(C(=O)NCCc2ccc(S(=O)(=O)NC(=O)NC3CCC(C)CC3)cc2)C1=O (stereo not given)
inactive: all assays above

CCNC(=O)/C=C/c1cccc(Br)c1
inactive: all assays above

CCOCCn1c(C2CCN(CCc3ccc(C(C)(C)C(=O)O)cc3)CC2)nc2ccccc21
inactive: all assays above

O=C(CCBr)N1CCN(C(=O)CCBr)CC1
inactive: all assays above

Cc1cc(NS(=O)(=O)c2ccc(N)cc2)no1
inactive: all assays above

COc1ccccc1OCC(O)CO (stereo not given)
inactive: all assays above

NCc1ccc(S(N)(=O)=O)cc1
inactive: all assays above

CC1(C)O[C@@H]2C[C@H]3[C@@H]4CCC5=CC(=O)C=C[C@]5(C)[C@@]4(F)[C@@H](O)C[C@]3(C)[C@]2(C(=O)CO)O1
inactive: all assays above

CCN(CC)CCNC(=O)c1cc(S(C)(=O)=O)ccc1OC
inactive: all assays above

c1ccc2c(CC3=NCCN3)cccc2c1
inactive: all assays above

COc1nccnc1NS(=O)(=O)c1ccc(N)cc1
inactive: all assays above

CCNC(=O)[C@@H]1CCCN1C(=O)[C@H](CCCN=C(N)N)NC(=O)[C@H](CC(C)C)NC(=O)CNC(=O)[C@H](Cc1ccc(O)cc1)NC(=O)[C@H](CO)NC(=O)[C@H](Cc1c[nH]c2ccccc12)NC(=O)[C@H](Cc1cnc[nH]1)NC(=O)[C@@H]1CCC(=O)N1 (HELM PEPTIDE1{[Glp].H.W.S.Y.G.L.R.P.[CCN[*:1]]}$$$$V2.0)
inactive: all assays above

COc1ccc(-c2ccc3cc(C(=O)O)ccc3c2)cc1C12CC3CC(CC(C3)C1)C2
inactive: all assays above

O=c1[nH]c(=O)n([C@H]2C[C@H](O)[C@@H](CO)O2)cc1Br
inactive: all assays above

CC1(C)O[C@@H]2C[C@H]3[C@@H]4CCC5=CC(=O)C=C[C@]5(C)[C@@H]4[C@@H](O)C[C@]3(C)[C@]2(C(=O)CO)O1
inactive: all assays above

COc1cc(C(=O)N2CCOCC2)cc(OC)c1OC
inactive: all assays above

Cc1cc(C(C#N)c2ccc(Cl)cc2)c(Cl)cc1NC(=O)c1cc(I)cc(I)c1O (stereo not given)
inactive: all assays above

O=S(=O)(O)c1ccc(O)cc1
inactive: all assays above

CNC(=O)c1c(I)c(NC(C)=O)c(I)c(C(=O)O)c1I
inactive: all assays above

CCOC(=O)C1=C(C)NC(C)=C(C(=O)OC)C1c1cccc([N+](=O)[O-])c1 (stereo not given)
inactive: all assays above

Cc1noc(NS(=O)(=O)c2ccc(N)cc2)c1C
inactive: all assays above
